# HTT ATP protect – Huntington cell model cytoprotection by ATP luminescence. PC12 HTT-Q103 induced, cytoprotection, ATP luminescence, 40 h. Potency, µM (top dose mostly 56.4 µM), inactives show cytoprotection (ATP increase), hits mostly activators. hit rate 0.14% among 230,000; note: potency is the fitted concentration of half-maximal effect; % of control where 0% means no effect; nearly all actives have a fitted effect of over 45% in size
#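 Compounds added alongside 100 nM tebufenozide, which induces toxic Q103 huntingtin exon 1-GFP in stable PC12 cells; surviving cells quantified by luminescent ATP measurement. Medium: phenol red-free DMEM, 5% equine and 5% calf serum.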
# PNC assembly inh – inhibitors of perinucleolar compartment assembly; PC3M PTB-GFP, PNC prevalence imaging, 16 h; active compounds read low; activity change (PNC), negative = inhibition, % at 10 µM; hit rate 3.1% among 140,000; AID 2417;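 active = readout at or below -70, meaning at least 70% loss of cells showing the perinucleolar compartment, a nuclear body marking cancer cells; inconclusive = readout between -30 and a set limit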;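 note: plate controls were DMSO wells for no effect and camptothecin positive control wells for full effect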
#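 Compounds are pinned in duplicate onto adhered PC3M cells stably expressing GFP-tagged PTB and incubated 16 h at 37 C. Cells are then fixed, nuclei stained with Hoechst, and PNC-positive cells counted.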
# HTT aggregate – inhibitors of mutant huntingtin aggregate formation in PC12 cells; PC12 HttQ103-GFP aggregates, Acumen cytometry, 40 h; hit rate 1.1% among 220,000; Potency, µM (top dose mostly 46.1 µM), inactives show at the highest dose activity change, negative = inhibition, usual class: inhibitors; note: potency is the fitted concentration of half-maximal effect; % is set by controls: 0 for no effect and ±100 for the full control effect; nearly all actives have a fitted effect of over 60% in size
#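 Ecdysone-promoter PC12 model expressing HTT exon 1 Q103 fused to GFP, induced by tebufenozide at 100 nM final. Compounds titrated; aggregates sized 1–25 µm scored on a 488 nm laser cytometer.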
# HPGD block – blocks human HPGD enzyme activity; P15428; purified HPGD, NADH fluorescence kinetic, PGE2 substrate; Potency, µM, inactives show top-dose activity change, negative = inhibition, most hits filed as inhibitors; hit rate 4.3% among 150,000; AID 894; active = well fitted inhibition curve with a large enough effect, not every such curve was filed as active; inconclusive = small, poorly fitted or top-dose-only effect, or another doubt; inactive = no such curve, though single readings can be large or run the other way; note: potency is the fitted concentration of half-maximal effect; % is set by controls: 0 for no effect and ±100 for the full control effect
# Target sequence (P15428 whole entry, looked up): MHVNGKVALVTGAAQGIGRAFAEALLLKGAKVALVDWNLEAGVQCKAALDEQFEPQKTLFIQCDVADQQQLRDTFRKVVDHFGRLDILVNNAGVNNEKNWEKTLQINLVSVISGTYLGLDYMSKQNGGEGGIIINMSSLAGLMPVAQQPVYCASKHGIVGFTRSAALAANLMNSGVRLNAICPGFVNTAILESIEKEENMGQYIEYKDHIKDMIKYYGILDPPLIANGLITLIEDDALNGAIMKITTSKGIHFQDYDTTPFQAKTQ
#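 20 nM HPGD preincubated 15 min at room temperature with compound in 50 mM Tris-HCl pH 8, 0.01% Tween 20. Started with 1 mM NAD+ and 30 uM prostaglandin E2; NADH fluorescence (360/450 nm) read 5 times over 30-s intervals, last minus first.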
# ALDH1A1 inh – ALDH1A1 (human) enzyme inhibition. Purified ALDH1A1, NADH fluorescence, propionaldehyde substrate. AID 1030. P00352. hit rate 7.3% among 220,000. Potency, µM (doses to about 75.3 µM), inactives show top-dose activity, negative = inhibition, actives largely listed as inhibitors; active = well fitted inhibition curve with a large enough effect, not every such curve was filed as active; inconclusive = small, poorly fitted or top-dose-only effect, or another doubt; inactive = no such curve, though single readings can be large or run the other way;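 note: potency is the fitted concentration of half-maximal effect; plate controls were no enzyme wells and a reference inhibitor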
# Target sequence (P00352 whole entry, looked up): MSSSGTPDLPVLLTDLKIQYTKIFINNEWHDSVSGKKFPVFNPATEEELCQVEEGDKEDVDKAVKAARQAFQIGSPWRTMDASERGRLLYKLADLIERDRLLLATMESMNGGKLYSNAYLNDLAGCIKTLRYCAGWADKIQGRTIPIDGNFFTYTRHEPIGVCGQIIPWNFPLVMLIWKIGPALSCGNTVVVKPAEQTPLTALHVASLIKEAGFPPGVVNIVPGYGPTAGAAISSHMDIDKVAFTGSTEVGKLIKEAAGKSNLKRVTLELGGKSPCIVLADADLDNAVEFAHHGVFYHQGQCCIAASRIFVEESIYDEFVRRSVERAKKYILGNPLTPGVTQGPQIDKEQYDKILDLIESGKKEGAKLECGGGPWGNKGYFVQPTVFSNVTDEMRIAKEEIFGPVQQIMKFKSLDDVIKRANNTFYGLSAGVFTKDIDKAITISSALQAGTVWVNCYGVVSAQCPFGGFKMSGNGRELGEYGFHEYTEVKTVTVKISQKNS
# CBFb-RUNX1 inh – blocks binding between human CBF-beta and RUNX1. AID 1477. AlphaScreen CBFb-His/RUNX1-biotin binding, biochemical. Potency, µM (series often up to 59.8 µM), for inactives: at the top dose activity, negative = inhibition, most hits filed as inhibitors. Q01196+Q13951. 230,000 tested, under 10 active; note: % of control where 0% means no effect
#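 AlphaScreen proximity signal reports loss of binding between His-tagged CBF-beta and biotin-labelled RUNX1, each at 30 nM. Proteins are pre-associated for 20 minutes, compounds added for 15 minutes, then beads for 90 minutes, all at ambient temperature.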
# Starred values were filed as active, the others as inactive; ? = inconclusive; . = not tested or not shown; [ ] = remark or other dose. Compounds with a hit are over-represented: about 11% of the library has one in this group of screens. Unless noted, calls come from the whole dose curve; as a rule, active = well fitted curve in the direction sought with a large enough effect; inconclusive = small, poorly fitted or top-dose-only effect, or another doubt; inactive = no such curve, though single readings can be large; an effect the other way counts as inactive or inconclusive.
SMILES,HTT ATP protect,PNC assembly inh,HTT aggregate,HPGD block,ALDH1A1 inh,CBFb-RUNX1 inh
CN(C)c1ccc(C2N(c3ccc(Cl)cc3)C(=O)C3CCCN32)cc1 (centres undefined),-1.5%,-14.2,4.5%,-15.7%,0.794µM*,-0.6%
Nn1c(Cc2cccc3ccccc23)nnc1SCc1ccc(Cl)c(Cl)c1,-9.9%[10 µM],?,-9.3%,2.82µM*,?,-1.6%
COc1ccc(/C=N/NC(=O)CN(c2ccc(OC)cc2)S(=O)(=O)c2ccccc2)cc1,-28.7%,.,-2.5%,.,-9.0%,-4.5%
COC(=O)/C=C1\SC(=Nc2ccc(OC)cc2)NC1=O,-5.5%,.,-27.1%,.,-4.0%,5.9%
COc1ccc(CCNC(=O)c2ccc(CSc3ccccc3)o2)cc1,-8.9%,.,-31.2%,.,3.55µM*,-6.3%
CCOC(=S)N/C(=N\S(=O)(=O)c1ccc(C)cc1)c1ccccc1,22.0%[10 µM],28.0,-0.2%,25.1µM*,14.1µM*,4.5%
CCCCN1C(=O)C(O)(CC(=O)c2ccccn2)c2ccccc21 (centres undefined),-26.9%,.,11.7%[9.22 µM],.,1µM*,1.9%
CCCCN(CCCC)S(=O)(=O)c1ccc(NC(=O)CN2CCOCC2)cc1,-10.4%[10 µM],-7.9,7.1%,-16.5%,12.6µM*,?
Cc1ccc(C)c(Nc2cc(C(=O)NCc3cccnc3)c3ccccc3n2)c1,11.5%[10 µM],.,-5.2%[9.22 µM],.,.,7.3%
COc1ccc(-c2[nH]ncc2CN2CCN(C3CCCCC3)C(=O)C2)cc1F,24.2%[10 µM],.,-6.9%[9.22 µM],.,1.41µM*,0.2%
O=C(CN1CCOCC1)Nc1cccc(Br)c1,9.6%,9.3,3.16µM*,-10.2%,?,9.5%
CCOC(=O)c1c(NCC2CCCO2)c2ccccc2[nH]c1=O (centres undefined),-6.6%,26.3,9.8%,-15.0%,15.8µM*,-1.8%
O=C(N/N=C/c1cc([N+](=O)[O-])ccc1O)c1cc(-c2ccccc2)nc2ccccc12,41.2%[10 µM],-13.4,-5.0%,-17.9%,?,-2.9%
Cc1cc(C)nc(N(C#N)Cc2ccccc2Cl)n1,-11.8%,57.5,20.6%,-2.8%,14.1µM*,-0.1%
CCCCCCN(CCCCCC)C(=O)Cc1c(-c2ccc(Cl)cc2)[nH]c2ccc(Cl)cc12,?,.,.,?,?,1.9%
Cc1ccc(CNC(=O)C2(CC(C)C)C=CCN2C(=O)c2ccccc2)o1 (centres undefined),19.2%,.,.,-20.9%,-6.6%,8.0%
Cc1cccc(N=C2NC(=O)/C(=C/C=C/c3ccco3)S2)c1C,5.8%[10 µM],24.5,-20.2%,7.94µM*,2.82µM*,?
O=c1c2cn[nH]c2[nH]c(=S)n1-c1ccccc1,-3.7%[1.9 µM],?,10.9%,28.2µM*,?,18.6%
Cc1cc(=O)[nH]c(N/N=C/c2cccs2)n1,-16.2%[10 µM],?,4.1%,-13.6%,-14.4%,-2.0%
Cc1ccc(NS(=O)(=O)c2cc(C(=O)Nc3cccc(N(C)S(C)(=O)=O)c3)ccc2C)c(C)c1,?,70.6,?,-5.1%,10.9%,-5.6%
O=C(CN1CCN(S(=O)(=O)c2ccc(F)cc2)CC1)Nc1cccc(C(F)(F)F)c1,20.3%,?,-20.7%,-8.8%,-14.4%,-3.6%
CCSc1nc(O)c(C2OC(=O)c3c2ccc(OC)c3OC)c(=O)n1CC (centres undefined),-10.2%,-121.8*,19.5%,.,-8.2%,10.2%
CN=C(NC#N)NCCSC[C@H]1N=CN=C1C,5.8%[40.3 µM],.,.,-5.3%,5.0%[20.9 µM],3.8%[21.7 µM]
CCOC(=O)C1CCCN(c2cc(C)nc3cc(-c4ccc(Cl)cc4)nn23)C1 (centres undefined),9.3%[10 µM],-100.0*,?,?,?,-2.8%
O=C1N/C(=N\N=C\c2ccccn2)SC1Cc1cccc(SC(F)F)c1 (centres undefined),-77.7%[10 µM],84.5,5.62µM*,-9.5%,10.3%,-12.9%
SMILES,HTT ATP protect,PNC assembly inh,HTT aggregate,HPGD block,ALDH1A1 inh,CBFb-RUNX1 inh
CCOC(=O)C1(CCCc2ccccc2)CCN(C(=O)c2ocnc2C)CC1,-36.5%,.,-6.2%,.,0.891µM*,16.2%
COCCNC(=S)c1ccc(Br)cc1,-39.8%,.,29.6%,.,8.91µM*,3.5%
NC(=O)CN1CCN(S(=O)(=O)c2ccc(Br)cc2)CC1,-17.1%,.,-3.4%,.,26.2%,1.2%
CCCCCCn1cnc2c(c1=O)c1nc3ccccc3nc1n2/N=C/c1ccco1,15.1%,?,-6.7%,-23.2%,25.1µM*,0.1%
CCc1ccc(O)c(N=Cc2ccccc2O)c1,-33.4%,15.8,?,1.1%,?,-5.0%
Cc1cc(NC(=O)CN2CCOCC2)n(-c2nc3ccccc3s2)n1,-79.8%,28.8,3.8%,-8.3%,22.4µM*,2.2%
O=c1[nH]c2cc(C(F)(F)F)c(N3CCOCC3)cc2n(CP(=O)(O)O)c1=O,-18.8%,.,-8.5%,-13.4%,7.2%,5.2%
COc1ccccc1CNc1ncnc2ccc(-c3ccccc3C#N)cc12,-60.5%,.,.,.,?,.
Cc1cc(O)c(C(C[N+](=O)[O-])c2ccc(Cl)cc2)c(=O)o1 (centres undefined),6.0%,13.1,9.2%,-11.2%,?,2.5%
CCn1c(CNC(=O)c2ccco2)nnc1SCC(=O)c1ccccc1,-5.7%[10 µM],.,-27.7%[9.22 µM],.,6.9%,2.4%
O=C(O)c1ccc(B(O)O)cc1,-26.4%,.,.,-4.9%,-6.8%,6.6%
CCC(C)NC(=O)CCNS(=O)(=O)c1ccc(Br)cc1 (centres undefined),10.6%,-89.6*,3.7%,0.5%,1.1%,2.8%
COc1ccc(CNC(=O)c2cc(-c3ccco3)on2)cc1,-21.1%,-3.1,-2.5%,-14.3%,3.55µM*,7.6%
Nc1ccc(C(=O)OCc2nc3ccccc3s2)cc1,-17.0%,.,-7.8%,.,10.4%,10.0%
COc1ccc(CC/C(C)=N\NC(N)=O)cc1,.,-105.3*,-20.0%,9.1%,0.1%,7.4%
CC(C)=CCC1=C(O)c2ccccc2C(=O)C1=O,-80.2%,.,.,-17.0%,?,-25.8%
COc1ccc(-n2c(=O)c(C)nc3cncnc32)cc1,-30.1%,.,.,-29.6%,25.1µM*,.
O=c1c(-c2cccs2)nc2cnc(N3CCOCC3)nc2n1-c1ccccc1,-49.9%,.,.,.,?,.
CC(Sc1nnnn1-c1ccccc1)C(=O)Nc1ccc(Cl)cn1 (centres undefined),19.9%[1.9 µM],12.9,6.4%,-11.9%,5.01µM*,5.4%
Cc1cccc(Nc2nc3c(S(=O)(=O)c4ccccc4)nnn3c3ccccc23)c1,.,-90.5*,0.5%,?,?,7.4%
COC(=O)C/C=C\[C@@H](C)[C@@H](/C=N\OC[C@@H](O)[C@H]1O[C@H]2OC(C)(C)O[C@H]2[C@@H]1O)OC,14.6%[10 µM],.,.,.,-4.0%[13.5 µM],5.9%[13.1 µM]
Cn1c(=O)n(C)c2cc(NS(=O)(=O)c3ccc4c(c3)CCCC4)ccc21,-11.5%[0.074 µM],-22.5,2.82µM*,-2.1%,1µM*,-4.1%
